Active and inactive are the calls of the source. Rule for the calls: active = hit-call score of the fitted dose curve at least 0.9, where 1 is the maximum; inactive = score below 0.9.
Tests used:
Details in all cases: mRNA level, 48 h; actives raise or lower the signal
[1] = read-out: 3-Hydroxy-3-Methylglutaryl-CoA Synthase 2 (HMGCS2), HMGCS2 (gene 3158); experiment: LTEA_HepaRG_HMGCS2: Life Technologies and Expression Analysis (LTEA) Assay for 3-Hydroxy-3-Methylglutaryl-CoA Synthase 2 (HMGCS2) using HepaRG (AID 2283504)
Summary of the method: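 HepaRG, plated 48 h then switched to serum-free induction media; cmpd 8-pt, max 100 uM, 1/2-log, 0.5% DMSO, n=2, 48 h. HMGCS2 mRNA by Fluidigm TaqMan qRT-PCR, ACTB/GAPDH/POLR2A norm; bidirectional fit vs DMSO.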

HGF (gene 3082) = experiment: LTEA_HepaRG_HGF: Life Technologies and Expression Analysis (LTEA) Assay for Hepatocyte Growth Facto (HGF) using HepaRG (AID 2283505)
Summary of the method: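 Read-out is HGF transcript level by qRT-PCR, normalized to three housekeeping genes, fitted bidirectionally against 0.5% DMSO vehicle. Human HepaRG cells received test chemicals for 48 h at up to 100 uM.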

[2] = read-out: Insulin Like Growth Factor 1 (IGF1), IGF1 (gene 3479); experiment: LTEA_HepaRG_IGF1: Life Technologies and Expression Analysis (LTEA) Assay for Insulin Like Growth Factor 1 (IGF1) using HepaRG (AID 2283506)
Summary of the method: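 qRT-PCR readout of IGF1 mRNA, normalized to three housekeeping genes, after 48 h chemical exposure of HepaRG cells. Concentrations: 8-point half-log series, top 100 uM, 0.5% DMSO vehicle. Gain or loss fitted against DMSO baseline.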

[3] = read-out: Intercellular Adhesion Molecule 1 (ICAM1), ICAM1 (gene 3383); experiment: LTEA_HepaRG_ICAM1: Life Technologies and Expression Analysis (LTEA) Assay for Intercellular Adhesion Molecule 1 (ICAM1) using HepaRG (AID 2283507)
Summary of the method: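 Readout is qRT-PCR mRNA level, normalized to three housekeeping genes and fitted bidirectionally against 0.5% DMSO vehicle. Human HepaRG cultures received compound for 48 h, top concentration 100 uM with half-log dilutions.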

[4] = read-out: Insulin-like growth factor-binding protein 1 (IGFBP1), IGFBP1 (gene 3484); experiment: LTEA_HepaRG_IGFBP1: Life Technologies and Expression Analysis (LTEA) Assay for Insulin-like growth factor-binding protein 1 (IGFBP1) using HepaRG (AID 2283508)
Summary of the method: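 Thawed HepaRG cells are plated for 48 h, switched to serum-free induction medium, then dosed in duplicate for another 48 h (100 uM top, half-log steps). Lysates in RLT go to qRT-PCR, and gain or loss of signal is fitted relative to vehicle.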

[5] = read-out: Interleukin 6 (IL6), IL6 (gene 3569); experiment: LTEA_HepaRG_IL6: Life Technologies and Expression Analysis (LTEA) Assay for Interleukin 6 (IL6) using HepaRG (AID 2283509)
Summary of the method: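 Transcript levels, normalized to three housekeeping genes, were quantified by qRT-PCR after 48 h chemical treatment of HepaRG cells. Eight-point half-log series from 100 uM in 0.5% DMSO, duplicates. Fitted both directions against DMSO baseline.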

[6] = read-out: Interleukin 6 Receptor (IL6R), IL6R (gene 3570); experiment: LTEA_HepaRG_IL6R: Life Technologies and Expression Analysis (LTEA) Assay for Interleukin 6 Receptor (IL6R) using HepaRG (AID 2283510);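 for AC50: differentiated human HepaRG liver cells in serum-free induction medium; TaqMan qRT-PCR signal normalized to ACTB GAPDH and POLR2A housekeeping genes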
Summary of the method: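 HepaRG, 48 h exposure, 8-pt half-log series, top 100 uM, 0.5% DMSO vehicle, duplicates. Read-out: TaqMan qRT-PCR of IL6R transcript, housekeeping-gene normalized. Gain or loss fitted relative to DMSO baseline.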

[7] = read-out: Potassium channel subfamily K member 1 (KCNK1), KCNK1 (gene 3775); experiment: LTEA_HepaRG_KCNK1: Life Technologies and Expression Analysis (LTEA) Assay for Potassium channel subfamily K member 1 (KCNK1) using HepaRG (AID 2283511)
Summary of the method: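 KCNK1 transcript measured by TaqMan qRT-PCR against three housekeeping genes, after HepaRG cells were treated 48 h with eight half-log concentrations (top 100 uM, 0.5% DMSO). Curves fitted bidirectionally relative to vehicle.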

[8] = read-out: Keratin 19 (KRT19), KRT19 (gene 3880); experiment: LTEA_HepaRG_KRT19: Life Technologies and Expression Analysis (LTEA) Assay for Keratin 19 (KRT19) using HepaRG (AID 2283512)
Summary of the method: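 KRT19 transcript levels, measured by Fluidigm qRT-PCR against three housekeeping genes, are fitted for gain or loss of signal relative to DMSO. Human HepaRG cells receive test chemicals (top 100 uM, half-log steps, 0.5% DMSO) for 48 hours.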

[9] = read-out: JUN Transcription Factor, JUN (gene 3725); experiment: LTEA_HepaRG_JUN: Life Technologies and Expression Analysis (LTEA) Assay for JUN Transcription Factor using HepaRG (AID 2283513)
Summary of the method: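 HepaRG, 48 h exposure, 8-pt half-log series top 100 uM, 0.5% DMSO, duplicate. JUN mRNA by qRT-PCR (Fluidigm), housekeeping-normalized (ACTB/GAPDH/POLR2A); bidirectional curve fit vs DMSO baseline.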

Measured: AC50

CN1C(=O)CC[C@H]1c1cccnc1
inactive: all assays above

CCCC(=O)OCCC(C)C
not listed: [1]
inactive: all other assays above

CO[C@H]1/C=C/O[C@@]2(C)Oc3c(C)c(O)c4c(O)c(c(/C=N/N5CCN(C)CC5)c(O)c4c3C2=O)NC(=O)/C(C)=C\C=C\[C@H](C)[C@H](O)[C@@H](C)[C@@H](O)[C@@H](C)[C@H](OC(C)=O)[C@@H]1C
active: [2] 4.12 µM
not listed: [1]
inactive: all other assays above

c1ccc2ccccc2c1
inactive: all assays above

c1ccc2n[nH]nc2c1
inactive: all assays above

CC[C@@H]1C[C@H](N(Cc2cc(C(F)(F)F)cc(C(F)(F)F)c2)C(C)=O)c2cc(C(F)(F)F)ccc2N1C(=O)OC(C)C
not listed: [2] | [3]
inactive: all other assays above

CCCCCCCCOc1ccc(C(=O)c2ccccc2)c(O)c1
not listed: [3]
inactive: all other assays above

CCOC(=O)O[C@H](C)OC(=O)c1ccc2c(c1)cc(C(=O)NC1CCN(C(C)C)CC1)n2Cc1cc(-c2ccc(Cl)s2)on1
not listed: [2] | [3]
inactive: all other assays above

C[C@]12CC[C@@H]3c4ccc(O)cc4CC[C@H]3[C@@H]1CC[C@H]2O
active: [1] 82.2 µM
not listed: [2] | [3]
inactive: all other assays above

Cc1cc(F)ccc1-c1cc(N2CC[C@@H](O)[C@H]2CO)ncc1N(C)C(=O)C(C)(C)c1cc(C(F)(F)F)cc(C(F)(F)F)c1
active: [1] 19.7 µM | [2] 17.3 µM | [4] 70.5 µM | [5] 48.6 µM | [9] 74.8 µM
inactive: HGF (gene 3082) | [6] | [7] | [8]

Cc1cccc2ccccc12
not listed: [2] | [3]
inactive: all other assays above

CCCCCCCCN(C)CCCCCCCC
not listed: [2] | [3]
inactive: all other assays above

O=C(O)c1ccccc1C(=O)OCc1ccccc1
not listed: [2]
inactive: all other assays above

Cc1ccc(C(C)C)cc1
not listed: [2] | [3]
inactive: all other assays above

O=C1c2ccccc2C(=O)N1CCc1noc(-c2ccc(CN3CCCCCC3)s2)n1
not listed: [2] | [3]
inactive: all other assays above

CC(C)(C)c1cc(/C=C2\SC(N)=NC2=O)cc(C(C)(C)C)c1O
active: [1] 50 µM | HGF (gene 3082) 24.5 µM | [2] 93.3 µM | [4] 85.1 µM | [5] 29.8 µM | [9] 66.6 µM
inactive: [6] | [7] | [8]

C[C@]12CC[C@@H]3c4ccc(O)cc4CC[C@H]3[C@@H]1CCC2=O
active: [1] 72.7 µM
not listed: [2]
inactive: all other assays above

CC1(C)NC(=O)N(c2ccc([N+](=O)[O-])c(C(F)(F)F)c2)C1=O
active: [1] 76.6 µM | [4] 90.2 µM | [5] 83.7 µM | [8] 67.8 µM
inactive: HGF (gene 3082) | [6] | [7] | [9]

CCO[Si](CCCNC(N)=O)(OCC)OCC
not listed: [2]
inactive: all other assays above

OC12N=C(c3ccccc3)SC1Cc1cc(Cl)ccc12 (configuration not stated)
inactive: HGF (gene 3082) | [5] | [7] | [9]
active: [1] 20 µM | [4] 13 µM | [6] 1.78 µM | [8] 16.5 µM

CCCCOC(=O)CC(CC(=O)OCCCC)(OC(C)=O)C(=O)OCCCC
not listed: [2]
inactive: all other assays above

COc1cccc([C@H](O)C2CCN(CCc3ccc(F)cc3)CC2)c1OC
active: [4] 33.6 µM | [8] 15.3 µM
not listed: [3]
inactive: all other assays above

O=c1[nH]sc2ccccc12
not listed: [2] | [3]
inactive: all other assays above

O=CCCCC=O
inactive: all assays above

Cc1ncc(CO)c(CO)c1O
not listed: [2] | [3]
inactive: all other assays above

CCN(Cc1cccnc1)C(=O)c1cccc(Cl)c1[C@]1(C)C(=O)N(Cc2ccc(OC)cc2OC)c2ccc(Cl)cc21
active: [1] 21.8 µM | HGF (gene 3082) 21.9 µM | [2] 14.4 µM | [4] 17.5 µM | [5] 24.9 µM | [6] 19.9 µM | [7] 15 µM | [8] 27 µM
inactive: [9]

CCCCCCCC[Si](OCC)(OCC)OCC
not listed: [3]
inactive: all other assays above

CN(C[C@@H](CC[N+]12CCC(C3CCCCC3)(CC1)CC2)c1ccc(Cl)c(Cl)c1)C(=O)c1cc(C(F)(F)F)cc(C(F)(F)F)c1
active: [1] 67.4 µM | HGF (gene 3082) 20 µM | [3] 12.2 µM | [4] 13.9 µM | [5] 75.6 µM | [6] 78 µM | [7] 15.8 µM | [8] 26.4 µM | [9] 88.5 µM

O=C(O)c1ccccc1-n1cc(C(=O)O)c(=O)c2cc(Nc3c(F)cc(F)cc3Cl)c(Cl)cc21
not listed: [2]
inactive: all other assays above

CC(O)CC(C)(C)O (configuration not stated)
not listed: [2] | [3]
inactive: all other assays above

COc1ccc2cc(S(=O)(=O)N[C@H](CC(=O)N[C@H](Cc3ccc(CN4[C@H](C)CCC[C@@H]4C)cc3)C(=O)N(C)C(C)C)c3ccc4c(c3)OCO4)ccc2c1
active: HGF (gene 3082) 19.9 µM | [2] 21.2 µM | [4] 13 µM | [5] 30.9 µM | [6] 82.5 µM | [7] 19.7 µM | [8] 12 µM | [9] 57.8 µM
inactive: [1]

O=C1O[C@H]([C@@H](O)CO)C(O)=C1O
inactive: [1] | HGF (gene 3082) | [4] | [5] | [6] | [7]

CCCCCc1ccc(N)cc1
not listed: [3]
inactive: all other assays above

O=C(O)Cc1cc(I)c(Oc2ccc(O)c(I)c2)c(I)c1
active: [1] 77.1 µM | HGF (gene 3082) 66.8 µM | [3] 64.4 µM | [4] 71.1 µM | [5] 80.4 µM | [6] 42.7 µM | [7] 64.3 µM | [8] 0.631 µM | [9] 80.7 µM

CN(C)c1ccc(C(=C2C=CC(=[N+](C)C)C=C2)c2ccc(N(C)C)cc2)cc1
inactive: HGF (gene 3082)
active: [1] 3.66 µM | [2] 1.44 µM | [3] 73.1 µM | [4] 3.64 µM | [5] 6.98 µM | [6] 12.5 µM | [7] 5.1 µM | [8] 4.74 µM | [9] 89.2 µM

CC1=CC(=O)/C(=C(/C)O)C(=O)O1
not listed: [2]
inactive: all other assays above

CCCCOC(=O)c1ccc(O)cc1
inactive: all assays above

O=c1c(-c2ccc(O)cc2)coc2cc(O)cc(O)c12
inactive: all assays above

CN(C)C(=O)C1(N2CCCCC2)CCN(CC[C@@]2(c3ccc(Cl)c(Cl)c3)CN(C(=O)c3ccccc3)CCO2)CC1
inactive: HGF (gene 3082) | [6] | [8]
active: [2] 90.9 µM | [4] 21.6 µM | [5] 22.1 µM | [7] 14.9 µM | [9] 31 µM
